Shown are actives, neighbours in structure and some others; about 2.4% of the full set was active somewhere.
POLK inh = qHTS for Inhibitors of Polymerase Kappa; DNA polymerase kappa (Homo sapiens), Q9UBT6; purified Pol kappa, fluorescent DNA synthesis assay, 10 min; Potency, µM (doses to about 107 µM), most hits filed as inhibitors; 400,000 tested, 0.53% active; AID 588579, 2011
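Enzyme at 10 nM met test compounds for 15 min at room temperature. Substrate addition (50 nM final) began the reaction, which was monitored by fluorescence at 0 and 10 min.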
Pol beta inh = qHTS Assay for Inhibitors of DNA Polymerase Beta | 340,000 tested, 1.3% active | P06746 | Potency, µM (doses to about 114 µM), actives largely listed as inhibitors | Pol beta primer extension/strand displacement, fluorescence kinetic
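Homogeneous kinetic assay of primer extension and strand displacement by 10 nM Pol beta, preincubated 15 min at room temperature with compound before 50 nM substrate (final) was added. Read at 0 and 10 min; four-parameter Hill fit.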
POLI inh = qHTS for Inhibitors of Polymerase Iota; Potency, µM (highest dose often 115 µM), usual class: inhibitors; DNA polymerase iota (Homo sapiens), Q9UNA4; Pol iota fluorescent replication assay, 10 min; AID 588590, 2011; 390,000 tested, 1% active
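Pol iota at 10 nM preincubated 15 min with compounds at room temperature; reaction started with fluorescent substrate, 50 nM final. Fluorescence read kinetically at 0 and 10 min; buffer-only wells as negative control.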
GLS inh = qHTS for Inhibitors of Glutaminase (GLS) | Glutaminase kidney isoform, mitochondrial (Homo sapiens), O94925 | GLS enzymatic activity, qHTS titration | Potency, µM (doses to about 45.5 µM), usual class: inhibitors | 410,000 tested, 0.21% active
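Assay buffer: 45 mM KH2PO4 pH 8.2, 0.02% Tween-20. hKGA acts on L-glutamine (1 mM solution added); product glutamate is reported by an oxidase/peroxidase Amplex Red coupling, with fluorescence taken at baseline and 30 min.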
POLH inh = qHTS for Inhibitors of Polymerase Eta. recombinant Pol eta, fluorescent DNA replication assay. DNA polymerase eta (Homo sapiens), Q9Y253. 390,000 tested, 1.2% active. AID 588591, 2011. Potency, µM (highest dose often 114 µM), actives largely listed as inhibitors
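Fluorescent replication assay: 50 nM final substrate added after a 15 min room-temperature compound preincubation with 10 nM enzyme. Signal taken at 0 min and again at 10 min.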
GCN5L2 inh = qHTS Assay for Inhibitors of GCN5L2; Histone acetyltransferase KAT2A (Homo sapiens), Q92830; GCN5L2 HAT assay, ThioGlo1 CoA-SH fluorescence; Potency, µM (highest dose often 58.9 µM), usual class: inhibitors; 390,000 tested, 0.21% active
Target sequence (Q92830 whole entry, looked up): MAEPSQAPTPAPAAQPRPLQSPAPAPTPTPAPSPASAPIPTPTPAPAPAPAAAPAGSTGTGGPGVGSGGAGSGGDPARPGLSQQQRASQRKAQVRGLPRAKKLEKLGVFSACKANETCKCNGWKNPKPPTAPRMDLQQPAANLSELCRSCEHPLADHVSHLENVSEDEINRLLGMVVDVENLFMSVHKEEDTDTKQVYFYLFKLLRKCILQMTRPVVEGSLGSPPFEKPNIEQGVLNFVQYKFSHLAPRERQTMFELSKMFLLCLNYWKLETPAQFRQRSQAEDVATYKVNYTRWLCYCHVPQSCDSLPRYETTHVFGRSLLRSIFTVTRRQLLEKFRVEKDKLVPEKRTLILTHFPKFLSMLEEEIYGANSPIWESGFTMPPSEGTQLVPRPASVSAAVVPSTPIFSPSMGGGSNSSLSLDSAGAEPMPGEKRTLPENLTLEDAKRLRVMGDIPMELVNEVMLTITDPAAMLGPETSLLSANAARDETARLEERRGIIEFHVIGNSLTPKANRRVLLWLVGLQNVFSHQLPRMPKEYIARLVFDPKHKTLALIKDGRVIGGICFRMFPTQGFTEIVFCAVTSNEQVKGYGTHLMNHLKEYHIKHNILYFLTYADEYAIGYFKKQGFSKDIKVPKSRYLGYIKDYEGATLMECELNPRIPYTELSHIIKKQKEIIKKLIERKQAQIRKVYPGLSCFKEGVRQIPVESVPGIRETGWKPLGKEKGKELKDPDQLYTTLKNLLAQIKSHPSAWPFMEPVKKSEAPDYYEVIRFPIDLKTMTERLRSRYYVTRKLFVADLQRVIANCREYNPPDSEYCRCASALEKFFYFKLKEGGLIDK
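Titration-based screen in which CoA formation is detected via maleimide probe ThioGlo1 (50uM) turning fluorescent on thiol reaction; substrates H3(1-25) 75uM and acetyl-CoA 70uM, GCN5L2 20nM, 20 min incubation at room temperature.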
PGK validate = qHTS for inhibitors of Phosphogylcerate Kinase: Hit Validation Screen; AID 686980, 2013; shares compounds with POLK inh; 500 tested, 79% active; TbPGK coupled GAPDH assay, Kinase-Glo luminescence; Potency, µM (top dose mostly 57.5 µM), hits mostly inhibitors; also: nearly all actives have a fitted effect of over 65% in size
Pol iota confirm = qHTS for Inhibitors of Polymerase Iota: Confirmatory Assay for Cherry-picked Compounds; Pol iota primer extension, TAMRA/BHQ fluorescence; Potency, µM, actives largely listed as inhibitors; shares compounds with POLK inh; 1,500 tested, 77% active
Large screens that a line does not name were inactive (follow-up assays come after a bar, where shown). Calls follow the shape of the dose curve; as a rule, active = well fitted curve in the direction sought with a large enough effect; inconclusive = small, poorly fitted or top-dose-only effect, or another doubt; inactive = no such curve, though single readings can be large; an effect the other way counts as inactive or inconclusive.

Cc1ccc(-c2cc(C(=O)N/N=C/c3c(C)nn(C)c3C)c3ccccc3n2)cc1C	Pol beta inh inconclusive, POLI inh 22µM, POLH inh inconclusive | Pol iota confirm inconclusive
CCC(C)[C@H]1CNCCN1CCc1cccc2ccccc12 (stereo not given in full)	POLI inh inconclusive (no result: Pol beta inh) | PGK validate inconclusive
COc1cc2c(ccc3cc(OC)c(OC)c(O)c32)cc1O	POLK inh 7.9µM, Pol beta inh 1.4µM, POLI inh inconclusive, GLS inh 7.9µM, POLH inh 3.2µM | PGK validate 1.5µM
Cc1occc1C(=O)N/N=C/c1ccc(N(C)C)cc1	none | PGK validate 10µM
Cc1cc(C)c2nc(C)cc(N/N=C/c3ccc(O)cc3)c2c1	POLK inh inconclusive, Pol beta inh 25µM, POLI inh inconclusive, POLH inh 32µM | Pol iota confirm inconclusive
NC(=O)c1c(NC(=O)C2CC=CCC2C(=O)O)sc2c1CCCCC2 (stereo not given)	Pol beta inh 20µM, POLH inh 56µM | PGK validate 13µM
NNc1ccc([N+](=O)[O-])c2[nH][nH]c(=O)c12	GLS inh 7.9µM, POLH inh 2µM (no result: POLK inh, Pol beta inh, POLI inh, GCN5L2 inh) | PGK validate 2.6µM
Cc1ccc(NC(=O)c2cc(-c3cccs3)nc3ccccc23)nc1	Pol beta inh inconclusive
O=C(CCCN1C(=O)C(=Cc2ccc3c(c2)OCO3)SC1=S)Nc1ccc(C(=O)O)c(O)c1	none (no result: POLK inh, Pol beta inh, POLI inh, POLH inh, GCN5L2 inh)
CC(=O)C1=C(c2ccccc2)NC(=S)NC1c1cc(Cl)c(OC(C)C)c(Cl)c1 (stereo not given)	none
O=C1/C(=C/c2ccc(O)c([N+](=O)[O-])c2)SC(=S)N1Cc1ccccc1	POLH inh inconclusive
CC(=O)NC1CCCC1C#N (stereo not given)	none (no result: Pol beta inh, GLS inh, POLH inh, GCN5L2 inh)
Cc1ccc(NC(=O)CN2C(=O)S/C(=C\c3cccn3-c3cccc(C(=O)O)c3)C2=O)c(C)c1	POLK inh inconclusive, Pol beta inh 10µM, POLI inh inconclusive, GLS inh inconclusive, POLH inh 3.5µM | PGK validate 9.2µM
COc1ccc(CNC(=O)CCn2c(=O)c3cccn3c3ccc(F)cc32)cc1OC	none
Cn1c(SCC(=O)c2ccc3c(c2)Cc2ccccc2-3)nnc1-c1ccccc1	Pol beta inh inconclusive, POLI inh inconclusive, GLS inh inconclusive, POLH inh 8.9µM | Pol iota confirm 42
CC(C)(C)n1ncc2c(=O)n(Cc3ccc(F)cc3)cnc21	none (no result: Pol beta inh, GLS inh, POLH inh, GCN5L2 inh)
O=C(CCO)c1ccc(O)cc1	POLK inh 8.9µM, Pol beta inh inconclusive, POLI inh 5µM, GLS inh 7.9µM, POLH inh 3.5µM | PGK validate 1.6µM
Cc1ccc(OCC(=O)N(C)CC(=O)NCc2ccco2)c(Br)c1	POLK inh 79µM, POLI inh inconclusive, POLH inh 14µM (no result: Pol beta inh) | PGK validate 21µM
CC(=O)Nc1ccc(S(=O)(=O)N2CCC(N3CCN(Cc4ccc(C)cc4)C(=O)C3=O)CC2)cc1	Pol beta inh 45µM, POLI inh 79µM, POLH inh inconclusive | Pol iota confirm inconclusive
COC(=O)c1c(NC(=O)c2nc3ccccc3s2)sc2c1CCN(C(C)=O)C2	none
NCCc1cnc(-c2cccc(C(F)(F)F)c2)[nH]1	none (no result: Pol beta inh, POLI inh, GLS inh, POLH inh)
COc1cc(SC)ccc1C(=O)NNC(=O)c1cc(C)oc1C	none (no result: Pol beta inh) | PGK validate 13µM
CN(C)c1ccc(/C=C2\C=Nc3ccccc32)cc1	none (no result: Pol beta inh, GLS inh, POLH inh, GCN5L2 inh)
Fc1cccc(/C=N/Nc2nccnc2Cl)c1	none | PGK validate 16µM
C[C@H](/C=C/[C@H](C)C(C)(C)O)[C@H]1CC[C@H]2/C(=C/C=C3C[C@@H](O)C[C@H](O)C3)CCC[C@]12C	none (no result: POLK inh, Pol beta inh, POLI inh, POLH inh, GCN5L2 inh)
COC(=O)N1CCN(/[N+]([O-])=N/Oc2ccc([N+](=O)[O-])cc2[N+](=O)[O-])CC1	POLI inh inconclusive (no result: Pol beta inh, GLS inh, POLH inh, GCN5L2 inh)
O=S(=O)(O)OCC1OC(COS(=O)(=O)O)(C2(OS(=O)(=O)O)OC(CO)C(OS(=O)(=O)O)C(OS(=O)(=O)O)C2OS(=O)(=O)O)C(OS(=O)(=O)O)C1OS(=O)(=O)O (stereo not given)	none (no result: POLK inh, Pol beta inh, POLI inh, POLH inh, GCN5L2 inh)
O=C(c1cccc(N2C(=O)C3CC=CCC3C2=O)c1)N1CCCCCC1 (stereo not given)	none
COc1ccccc1C(=O)Nc1nc2ccccc2[nH]1	none | PGK validate 5.8µM
Cc1nc2c(c(=O)[nH]1)CSCC2	none (no result: Pol beta inh, POLI inh, GLS inh, POLH inh)
Cc1occc1C(=O)O/N=C(\N)c1ccccc1	none | PGK validate 18µM
COc1cc(SC)ccc1C(=O)Nc1nc2ccccc2[nH]1	none | PGK validate 3.3µM
Cn1c2ccccc2c(=O)c2ccc(C#Cc3ccccn3)cc21	Pol beta inh 25µM, POLI inh 32µM, POLH inh 28µM | Pol iota confirm inconclusive
Nc1cccc(C(=O)OCC(=O)Nc2cccc3c2C(=O)c2ccccc2C3=O)c1	POLH inh inconclusive
O=C1C=C(c2c(O)ccc3ccccc23)c2ccccc2C1=O	POLI inh 3.5µM, GLS inh inconclusive, POLH inh 20µM (no result: Pol beta inh, GCN5L2 inh) | Pol iota confirm 84
COC(=O)C1=C(C)NC(C)=C(C(=O)OCCSc2ccccc2)C1C (stereo not given)	none (no result: Pol beta inh, POLI inh, GLS inh, POLH inh)
Cc1ccccc1NS(=O)(=O)c1cccc(C(=O)Nc2cccc(C(=O)O)c2)c1	none
CC[n+]1c(/C=C/c2c[nH]c3ccccc23)ccc2cc(C)ccc21	POLK inh 79µM, Pol beta inh 20µM, POLI inh inconclusive, POLH inh inconclusive | Pol iota confirm inconclusive
O=C(O)COc1ccccc1/C=N/NC(=O)c1ccncc1	none (no result: Pol beta inh, POLI inh, POLH inh)
Cc1ccc(C)c2c(/C=C/c3ccc(N(C)C)cc3)ccnc12	POLI inh inconclusive (no result: Pol beta inh, GLS inh, POLH inh, GCN5L2 inh)
COCCn1c(C)cc(C2=NNC(=NC3CC3)SC2)c1C	none | PGK validate 16µM
CNC(=O)C1CCC(Cn2c(=O)c3sccc3n(CC(=O)Nc3cc(C)cc(C)c3)c2=O)CC1 (stereo not given)	none | PGK validate inactive
CC(=O)N(c1ccc2oc(=O)sc2c1)S(=O)(=O)c1cccs1	POLI inh inconclusive
O=C1C=CC(=O)c2c(O)c(CO)c(CO)c(O)c21	POLK inh 3.5µM, POLI inh 3.2µM, GLS inh 3.5µM, POLH inh 1µM (no result: Pol beta inh, GCN5L2 inh) | PGK validate 8.2µM
CC1(OC(=O)CCc2ccccc2)C(=O)C=C2C=C(c3ccc(C#N)cc3)N(c3ccccc3)C=C2C1=O (stereo not given)	none
CCC1CCc2c(sc(NC(=O)C3CC=CCC3C(=O)O)c2C#N)C1 (stereo not given)	Pol beta inh 79µM, POLH inh inconclusive | PGK validate inconclusive
COc1ccccc1NS(=O)(=O)c1cc(NC(=O)c2ccc3c(c2)OCCO3)ccc1C	POLI inh inconclusive | PGK validate inactive
Cc1ccc(CNC(=O)C(=O)NCC(c2ccc3c(c2)OCO3)N2CCOCC2)cc1 (stereo not given)	none

Screening results from PubChem BioAssay.
